# Results from the supplement of paper PMC6555819.
# System: THRa:RXRa (NR concentration 90 nM, RXRa partner concentration 90 nM)
# Experiment: PBM binding z-score (relative to random genomic background probes); higher = stronger binding; sequences stand for … in GC…GCGATTGACAGCGTAGAATGAAGG
# Method in brief: (§1)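 Probes were double-stranded and carried 34-nt variable regions with direct-repeat seeds, single-nucleotide variants, half-site ablations and random human genomic background sequences, printed on custom Agilent 4×180K protein-binding microarrays. Arrays were incubated 1 h with ligand-free nuclear receptor dimers in PBS pH 7.4, 2% milk, 0.02% Triton X-100, 1 mM DTT, 0.2 mg/mL BSA and 0.4 mg/ml salmon testes DNA. Antibodies against each partner (one per run) detected binding, and scanned fluorescence was regression-normalized. Binding z-scores use the random background probes as reference.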
row,Sequence,PBM binding z-score
1,TGAATGAGGTTAAAGATCAGAGAACGTGGCGTCG,2.28
2,GCAGACAGGTGAAACGCAGGTAAGTCAGGGTGGC,0.9
3,TGTCATAGTTCAAAGGTAACGTAAGTATCCACAC,2.6
4,TAGCCTAGGTCATTAAGGGGCCAGTATAGAAAGC,2.9
5,CGGACGAGGGCATGAGTTGATAGCAAATGCCGAT,1.17
6,ATCTCAAGGTAAAAGTTCAGTGAATCCCGAGGAT,1.94
7,CCTACTGGCCCAAGGTCATTGATCAGTCAAAGCA,3.57
8,GGATCGAGGGCAAAGTTGATAGCATCTGTCGACG,1.39
9,AGTCAAAGTGCACTAGGTAACGTAAGATTCAGCT,0.43
10,AGAACGAGGGCACGCGGAGTTGATAGCAGAGTAG,1.82
11,CCTCGGAGGACAATAGGAGGTCAGAGCTGCCAGA,2.43
12,CCGACTGGGCCAAGGTTACCATAACGCACAGCCA,1.07
13,TCATATAGGGAAACAGGTGAAAGTCCGTAAGTTA,0.537
14,TAGCCTAGGTCATGCGGGCCAGTTTAGTGTCGGC,3.02
15,ACTAGCAGGCCAAATTTGGGTCACTCAAACAAAG,2.45
16,CAAACTAGGTCAGAGGTCAAAGTCGAGCCAACCA,4.3
17,TTACCAAGGAGAAGGTCGTTGATCCCTCTGTAGA,0.759
18,AGTCACAGTTCAGGACGAGGTAACGTAAAGCACG,3.34
19,TCATATAGGTAATACAGGTGCAAGTCGGCATCTA,1.16
20,CCGAGTAGGTTACGGGGCATTCAGGCAACGGTGA,0.851

row,Sequence,PBM binding z-score
1,CAAACTAGGTCAACAGGTCAAAGTCCGCTTCCCG,3.78
2,ATCTCTAGGTAAGACTCAGTTCTGTGAAGAACGC,0.394
3,ATCTCTAGGTAACAAGTTCAGAGAAAGAGAGGAC,1.49
4,TCATATAGGTAAAAGGTGAAAGTAGGTGTGGTAA,2.19
5,TCTCGGAGGGCACGAAAGGTCAGAGCTCGACATC,4.4
6,GCGACTGGGGCATCAGCAGGTTACCGTAACTTAA,1.03
7,CAAACTCGGTCAAAGGTCAAAGTCGAGCCAACCA,4.33
8,ATCTCTACGTAAAGTTCAGTGAAAGATCGATAGA,0.674
9,GCTAGCAGGACATTTGGGTCACTCAATGACGGGC,1.81
10,TCTTGTAGATCAAGCAGGATAAGAAAGCCTGAGT,-0.341
11,ACAGACAGGTGAGTGAAGGTAAATCAGCTGGACG,1.31
12,CATACAGGGCCAGCTAGGCCAGAGTAGGGACGGC,-0.0247
13,GCGACTGGGGCAAAGCAGGTTACCAAAAGGTTGG,3.28
14,GCTGCTAGGTCAACTGTTGGTCAGCTAAAGCTCG,2.84
15,CCTACTGGGCCATCAGGGCATTGATATCAACGTT,0.292
16,CCTACTGGGCCAAGGTCATCGATCAGTCAAAGCA,3.68
17,CCTTACGGGTCACGAGGTTATCGCACGACGAGCG,3.72
18,ATCGAAAGGACGAGGTGAGTATAGAGAAAGGGAA,1.27
19,TCATATATGTAAACAGGTGAAAGTCCGTAAGTTA,0.84
20,CCTAGCAGCCCAGGGTCACTCAAGCATTTCGCTT,2.77

# System: THRa homodimer (NR concentration 90 nM)
# Experiment: as above
# Method in brief: as §1
row,Sequence,PBM binding z-score
1,TGAATGAGGTTAAAGATCAGAGAACGTGGCGTCG,0.132
2,GCAGACAGGTGAAACGCAGGTAAGTCAGGGTGGC,-0.575
3,TGTCATAGTTCAAAGGTAACGTAAGTATCCACAC,0.118
4,TAGCCTAGGTCATTAAGGGGCCAGTATAGAAAGC,0.623
5,CGGACGAGGGCATGAGTTGATAGCAAATGCCGAT,-0.188
6,ATCTCAAGGTAAAAGTTCAGTGAATCCCGAGGAT,0.529
7,CCTACTGGCCCAAGGTCATTGATCAGTCAAAGCA,2.81
8,GGATCGAGGGCAAAGTTGATAGCATCTGTCGACG,-0.165
9,AGTCAAAGTGCACTAGGTAACGTAAGATTCAGCT,-0.285
10,AGAACGAGGGCACGCGGAGTTGATAGCAGAGTAG,-0.0223
11,CCTCGGAGGACAATAGGAGGTCAGAGCTGCCAGA,0.711
12,CCGACTGGGCCAAGGTTACCATAACGCACAGCCA,0.784
13,TCATATAGGGAAACAGGTGAAAGTCCGTAAGTTA,0.314
14,TAGCCTAGGTCATGCGGGCCAGTTTAGTGTCGGC,1.07
15,ACTAGCAGGCCAAATTTGGGTCACTCAAACAAAG,0.758
16,CAAACTAGGTCAGAGGTCAAAGTCGAGCCAACCA,2.24
17,TTACCAAGGAGAAGGTCGTTGATCCCTCTGTAGA,-0.096
18,AGTCACAGTTCAGGACGAGGTAACGTAAAGCACG,1.84
19,TCATATAGGTAATACAGGTGCAAGTCGGCATCTA,-0.0511
20,CCGAGTAGGTTACGGGGCATTCAGGCAACGGTGA,-0.136

row,Sequence,PBM binding z-score
1,CAAACTAGGTCAACAGGTCAAAGTCCGCTTCCCG,1.9
2,ATCTCTAGGTAAGACTCAGTTCTGTGAAGAACGC,0.633
3,ATCTCTAGGTAACAAGTTCAGAGAAAGAGAGGAC,0.815
4,TCATATAGGTAAAAGGTGAAAGTAGGTGTGGTAA,0.852
5,TCTCGGAGGGCACGAAAGGTCAGAGCTCGACATC,0.163
6,GCGACTGGGGCATCAGCAGGTTACCGTAACTTAA,-0.152
7,CAAACTCGGTCAAAGGTCAAAGTCGAGCCAACCA,1.31
8,ATCTCTACGTAAAGTTCAGTGAAAGATCGATAGA,-0.289
9,GCTAGCAGGACATTTGGGTCACTCAATGACGGGC,0.828
10,TCTTGTAGATCAAGCAGGATAAGAAAGCCTGAGT,-0.704
11,ACAGACAGGTGAGTGAAGGTAAATCAGCTGGACG,-0.577
12,CATACAGGGCCAGCTAGGCCAGAGTAGGGACGGC,-0.492
13,GCGACTGGGGCAAAGCAGGTTACCAAAAGGTTGG,-0.199
14,GCTGCTAGGTCAACTGTTGGTCAGCTAAAGCTCG,0.983
15,CCTACTGGGCCATCAGGGCATTGATATCAACGTT,-0.276
16,CCTACTGGGCCAAGGTCATCGATCAGTCAAAGCA,2.69
17,CCTTACGGGTCACGAGGTTATCGCACGACGAGCG,1.12
18,ATCGAAAGGACGAGGTGAGTATAGAGAAAGGGAA,0.739
19,TCATATATGTAAACAGGTGAAAGTCCGTAAGTTA,0.27
20,CCTAGCAGCCCAGGGTCACTCAAGCATTTCGCTT,1.13
